About 79,000 compounds went through this panel and 15% of them were active in at least one assay; those are over-represented in the sample as a whole. Activity calls are given as the source filed them. No stated cut-off is given here; in the data, active means growth inhibition above about 70%; inactive means the rest.
Key:
[1] = NCI Yeast Anticancer Drug Screen. Data for the rad52 strain (AID 147);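 further: 0% = growth of vehicle-treated control cultures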; settings: S. cerevisiae rad52 mutant growth inhibition, active compounds read high
Outline: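 DNA repair-defective yeast; compound exposure; growth scored against vehicle controls.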

[2] = NCI Yeast Anticancer Drug Screen. Data for the wt1 strain (AID 149);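 further: 0% = growth of vehicle-treated wt1 cultures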; settings: S. cerevisiae wt1 strain (SPY 50644) growth inhibition, active compounds read high
Outline: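 Measured: growth of wt1 yeast under compound versus vehicle treatment, reported as inhibition.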

[3] = NCI Yeast Anticancer Drug Screen. Data for the rad50EPP+ strain (AID 151);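 further: 0% = growth of vehicle-treated control cultures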; settings: S. cerevisiae rad50 mutant strain, active compounds read high
Outline: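 rad50EPP+ yeast treated with test compounds. Readout: growth vs vehicle control.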

[4] = NCI Yeast Anticancer Drug Screen. Data for the mgt1 strain (AID 153); settings: S. cerevisiae mgt1 mutant growth inhibition, active compounds read high
Outline: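 Growth inhibition relative to vehicle controls was scored for the mgt1 yeast strain after compound exposure.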

[5] = NCI Yeast Anticancer Drug Screen. Data for the rad50 strain (AID 155);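 further: 0% = growth of vehicle-only cultures of the same strain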; settings: S. cerevisiae rad50 strain growth inhibition, active compounds read high
Outline: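 Growth of the mutant yeast was measured after compound exposure and referenced to vehicle-treated cultures.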

[6] = NCI Yeast Anticancer Drug Screen. Data for the mec2-1 strain (AID 157); settings: S. cerevisiae mec2-1 strain, active compounds read high
Outline: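 Growth inhibition is read against vehicle-treated controls after compound exposure of the mec2-1 yeast strain, which is defective in DNA damage repair or cell cycle control.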

[7] = NCI Yeast Anticancer Drug Screen. Data for the rad14 strain (AID 159);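 further: 0% = growth of vehicle-treated control cultures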; settings: S. cerevisiae rad14 strain growth inhibition, active compounds read high
Outline: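 Here, inhibition of yeast growth was measured after compound exposure, using a strain with a genetic defect in DNA damage repair and vehicle-treated cultures as the reference.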

[8] = NCI Yeast Anticancer Drug Screen. Data for the sgs1 mgt1 strain (AID 161);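 further: 0% = growth of cultures given vehicle only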; settings: S. cerevisiae sgs1 mgt1 strain, active compounds read high
Outline: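 Yeast cells carrying a defined DNA-repair defect were exposed to test compounds. Growth inhibition was measured relative to vehicle-treated controls.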

[9] = NCI Yeast Anticancer Drug Screen. Data for the CLN2oe strain (AID 163);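 further: 0% = growth of vehicle-only control cultures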; settings: S. cerevisiae CLN2oe strain, active compounds read high
Outline: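 Compound-treated yeast; growth vs vehicle ctrl = % inhibition. Genetically altered strain (cell-cycle control).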

[10] = NCI Yeast Anticancer Drug Screen. Data for the cln2 rad14 strain (AID 165);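 further: 0% = growth equal to vehicle treated cultures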; settings: S. cerevisiae cln2 rad14 strain, active compounds read high
Outline: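 Growth inhibition, relative to vehicle-treated controls, is the read-out. The test organism is a yeast strain with defined genetic alterations, cln2 rad14.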

[11] = NCI Yeast Anticancer Drug Screen. Data for the bub3 strain (AID 167); settings: S. cerevisiae bub3 mutant strain, active compounds read high
Outline: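 Whole-cell yeast assay. The mutant strain was incubated with compounds, and growth inhibition was determined by comparison with vehicle-treated cells.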

[12] = NCI Yeast Anticancer Drug Screen. Data for the wt2 strain (AID 169);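 further: 0% = growth of vehicle-treated yeast cultures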; settings: S. cerevisiae wt2 strain growth inhibition, active compounds read high
Outline: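 Compound exposure of yeast; growth compared with vehicle controls; inhibition reported.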

[13] = NCI Yeast Anticancer Drug Screen. Data for the mlh1 strain (AID 171);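 further: 0% = growth of vehicle-treated control cultures of the same strain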; settings: S. cerevisiae mlh1 strain growth inhibition, active compounds read high
Outline: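 Compounds are applied to a genetically altered yeast strain, and its growth is compared with that of vehicle-treated cultures to give percent inhibition.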

[14] = NCI Yeast Anticancer Drug Screen. Data for the sgs1 strain (AID 173);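 further: 0% = growth of vehicle-only control cultures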; settings: S. cerevisiae sgs1 mutant, active compounds read high
Outline: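 Compounds applied to genetically altered yeast; growth compared with vehicle-treated cultures to give % inhibition.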

[15] = NCI Yeast Anticancer Drug Screen. Data for the mlh1 rad18 strain (AID 175); settings: S. cerevisiae mlh1 rad18 strain growth inhibition, active compounds read high
Outline: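 Cells of a genetically altered yeast strain, deficient in DNA damage repair, were treated with compound. Their growth was then compared with that of vehicle-treated cultures to give inhibition.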

[16] = NCI Yeast Anticancer Drug Screen. Data for the rad18 strain (AID 177); settings: S. cerevisiae rad18 mutant growth inhibition, active compounds read high
Outline: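 Compounds are applied to a repair-deficient yeast strain, and growth is compared with that of vehicle-treated cultures to give percent inhibition.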

[17] = at 5.0 µM (retest, dose inferred, filed as 0.5)
[18] = at 50.0 µM (retest, dose inferred, filed as 5.0)

Measured: growth inhibition

COc1ccc(N=c2cc(-c3ccccc3)oc3ccccc23)cc1
active: [8]; at 50.0 µM 87.1% | [11]; at 50.0 µM 95.5% | [15]; at 50.0 µM 76.2%
inactive: [1]; at 1.2 µM 1% | [1]; at 3.7 µM 2% | [1]; at 11.0 µM 1% | [1]; at 33.0 µM -1% | [1]; at 100.0 µM -3% | [2]; at 1.2 µM 0% | [2]; at 3.7 µM 1% | [2]; at 11.0 µM 2% | [2]; at 33.0 µM 1% | [2]; at 100.0 µM -6% | [3]; at 1.2 µM -1% | [3]; at 3.7 µM -3% | [3]; at 11.0 µM -5% | [3]; at 33.0 µM -2% | [3]; at 100.0 µM 16% | [4]; at 1.2 µM 0% | [4]; at 3.7 µM 1% | [4]; at 11.0 µM -2% | [4]; at 33.0 µM 13% | [4]; at 100.0 µM -6% | [5]; at 1.2 µM 0% | [5]; at 3.7 µM 0% | [5]; [17] 11% | [5]; at 11.0 µM 1% | [5]; at 33.0 µM 0% | [5]; [18] 3% | [5]; at 50.0 µM 57.5% | [5]; at 100.0 µM -4% | [6]; at 1.2 µM -3% | [6]; at 3.7 µM -2% | [6]; [17] -4% | [6]; at 11.0 µM -3% | [6]; at 33.0 µM -4% | [6]; [18] 6% | [6]; at 50.0 µM 27.6% | [6]; at 100.0 µM -7% | [7]; at 1.2 µM -3% | [7]; at 3.7 µM -3% | [7]; at 11.0 µM 0% | [7]; at 33.0 µM -2% | [7]; at 100.0 µM -5% | [8]; [17] 1% | [8]; [18] 17% | [9]; at 1.2 µM -6% | [9]; at 3.7 µM -1% | [9]; at 11.0 µM -6% | [9]; at 33.0 µM -8% | [9]; at 100.0 µM -10% | [10]; [17] -7% | [10]; [18] -1% | [10]; at 50.0 µM 3.85% | [11]; at 1.2 µM -3% | [11]; at 3.7 µM -6% | [11]; [17] -1% | [11]; at 11.0 µM -1% | [11]; at 33.0 µM -4% | [11]; [18] -85% | [11]; at 100.0 µM -1% | [12]; at 1.2 µM 0% | [12]; at 3.7 µM -2% | [12]; at 11.0 µM -1% | [12]; at 33.0 µM -3% | [12]; at 100.0 µM -6% | [13]; at 1.2 µM 0% | [13]; at 3.7 µM -1% | [13]; at 11.0 µM -1% | [13]; at 33.0 µM -4% | [13]; at 100.0 µM -5% | [14]; at 1.2 µM -1% | [14]; at 3.7 µM 1% | [14]; at 11.0 µM -2% | [14]; at 33.0 µM -3% | [14]; at 100.0 µM -4% | [15]; [17] -2% | [15]; [18] 26% | [16]; at 1.2 µM -2% | [16]; at 3.7 µM 0% | [16]; at 11.0 µM -1% | [16]; at 33.0 µM -6% | [16]; at 100.0 µM -8%

CC(CC/C(=N/O)c1ccccc1)(CC/C(=N\O)c1ccccc1)[N+](=O)[O-] (stereo unspecified)
inactive: [1]; at 1.2 µM 1% | [1]; at 3.7 µM 2% | [1]; at 11.0 µM -4% | [1]; at 33.0 µM 4% | [2]; at 1.2 µM -1% | [2]; at 3.7 µM -5% | [2]; at 11.0 µM -7% | [2]; at 33.0 µM 0% | [2]; at 100.0 µM 26% | [3]; at 1.2 µM -3% | [3]; at 3.7 µM 2% | [3]; at 11.0 µM -1% | [3]; at 33.0 µM 2% | [3]; at 100.0 µM 0% | [4]; at 1.2 µM -5% | [4]; at 3.7 µM -3% | [4]; at 11.0 µM -4% | [4]; at 33.0 µM -5% | [4]; at 100.0 µM 57% | [5]; at 1.2 µM 5% | [5]; at 3.7 µM 3% | [5]; [17] 4% | [5]; at 11.0 µM -1% | [5]; at 33.0 µM 4% | [5]; [18] 66% | [5]; at 50.0 µM 11.4% | [6]; at 1.2 µM -3% | [6]; at 3.7 µM -3% | [6]; [17] -11% | [6]; at 11.0 µM -5% | [6]; at 33.0 µM -5% | [6]; [18] 21% | [6]; at 100.0 µM 56% | [7]; at 1.2 µM -2% | [7]; at 3.7 µM 1% | [7]; at 11.0 µM -5% | [7]; at 33.0 µM -3% | [7]; at 100.0 µM 65% | [8]; [17] 0% | [8]; [18] 53% | [8]; at 50.0 µM 37% | [9]; at 1.2 µM -7% | [9]; at 3.7 µM -11% | [9]; at 11.0 µM -13% | [9]; at 33.0 µM -12% | [10]; [17] 2% | [10]; [18] 39% | [11]; at 1.2 µM -6% | [11]; at 3.7 µM -5% | [11]; [17] 8% | [11]; at 11.0 µM -9% | [11]; at 33.0 µM -9% | [11]; [18] 6% | [11]; at 100.0 µM 52% | [12]; at 1.2 µM -10% | [12]; at 3.7 µM -11% | [12]; at 11.0 µM -16% | [12]; at 33.0 µM -10% | [12]; at 100.0 µM 20% | [13]; at 1.2 µM -4% | [13]; at 3.7 µM -3% | [13]; at 11.0 µM -7% | [13]; at 33.0 µM -6% | [13]; at 100.0 µM 32% | [14]; at 1.2 µM -13% | [14]; at 3.7 µM 0% | [14]; at 11.0 µM -11% | [14]; at 33.0 µM -11% | [14]; at 100.0 µM 55% | [15]; [17] 5% | [15]; [18] 46% | [16]; at 1.2 µM 0% | [16]; at 3.7 µM -4% | [16]; at 11.0 µM -6% | [16]; at 33.0 µM 0%
active: [1]; at 100.0 µM 74% | [5]; at 100.0 µM 74% | [6]; at 50.0 µM 96.5% | [9]; at 100.0 µM 71% | [10]; at 50.0 µM 91.7% | [11]; at 50.0 µM 90.8% | [15]; at 50.0 µM 96.8% | [16]; at 100.0 µM 84%

— PubChem BioAssay (NCI)
